# Assay: small molecules captured by biotinylated probe aFSTL3 – biochemical, small-molecule microarray, fluorescence 635/667, stem cell growth factor project, primary screen (AID 1064);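 further: measures binding of the biotinylated anti-FSTL3 antibody to printed compounds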
# Conditions: higher = more signal
row,SMILES,composite z-score
1,O=C(O)C1=CC[C@H]2C(=O)N(c3ccccc3)C(=O)[C@@H]12,0.115
2,C=CC[C@H](OC(=O)Nc1ccc(SC)cc1)c1ccc(O)c(F)c1,0.57
3,COC(=O)C1(CC(C)C)C=C2C(=C(C)C(=O)C2C)CN1 (stereo not given),1.72
4,[N-]=[N+]=NCc1ccccc1C[C@]1(C(=O)N2CCCCC2)COC(c2ccc(OCCCO)cc2)=N1,0.438
5,C=C[C@H](C)[C@@H](OC(=O)Nc1ccc(SC)cc1)c1ccc(OCCO)cc1,0.169
6,COC(=O)Cn1c(C(=O)N(C)C)cc2c1C[C@H]1CN(C(=O)c3ccccc3)[C@@](Cc3ccccc3)(C(=O)OC)[C@@H]21,-0.215
7,O=C1c2ccccc2[C@](Cc2ccccc2I)(C(=O)NCCN2CCOCC2)[C@H](c2ccc(CO)cc2)N1Cc1ccccc1C(F)(F)F,-0.103
8,Cc1ccc(S[C@]2(C(=O)NCCN3CCOCC3)CC(=O)N(C(C)C)[C@@H]2c2ccc(CO)cc2I)cc1,1.15
9,C=C(CCCC)C(=O)CC[C@H](OC(=O)c1ccccc1-c1ccccc1C(=O)O)c1cccc(OCCO)c1,0.0622
10,[N-]=[N+]=Nc1ccccc1C[C@@]1(C(=O)NCc2ccccc2)N=C(c2ccc(OCCCO)cc2)O[C@@H]1c1ccccc1,0.584
11,C=CCNC(=O)[C@@H]1[C@H]2C(=O)O[C@H](c3ccccc3)[C@H](c3ccccc3)N2[C@H](c2ccc(OCCO)cc2)[C@@]12C(=O)Nc1ccc(C#CC3=CCCCC3)cc12,-0.607
12,CC(C)C[C@@H]1NC(=O)[C@H]2C[C@@H](C(=O)O)[C@@H](c3cccc(OCCO)c3)N2C1=O,0.885
13,CC(C)c1ccc(NN2C(C(O)C(C)c3ccccc3)C=CC3C(=O)N(c4ccccc4)C(=O)C32)cc1 (stereo not given),1.31
14,Cc1ccc(S(=O)(=O)N2[C@@H](c3ccccc3)C(C(=O)O)=C[C@H]2C(C)(C)C)cc1,-0.316
15,CCOC(=O)C1=CC[C@@H](c2ccccc2)N(S(=O)(=O)c2ccc(C)cc2)[C@@H]1C#N,-0.182
16,COCCOC(=O)N1C(=O)[C@@]2(c3cc(C#CCC(C(=O)OC)C(=O)OC)ccc31)[C@H](C(=O)N1CCc3cc(OC)c(OC)cc3C1)[C@H]1C(=O)O[C@H](c3ccccc3)[C@H](c3ccccc3)N1[C@@H]2c1ccccc1OCCO,-0.308
17,CN(C)CCCC[C@@H]1NC(=O)[C@H]2C[C@@H](C(=O)NCCCCCCNC(=O)CS)[C@@H](c3cccc(OCCO)c3)N2C1=O,0.272
18,COc1cc2c(cc1O)C(C)N(Cc1sc3ccccc3c1Cl)CC2 (stereo not given),0.208

row,SMILES,composite z-score
1,COCCOC(=O)N1C(=O)[C@@]2(c3cc(C#CCC(C(=O)OC)C(=O)OC)ccc31)[C@H](c1ccc(O)cc1)N1[C@H](c3ccccc3)[C@H](c3ccccc3)OC(=O)[C@H]1[C@@H]2C(=O)N1CCc2cc(OC)c(OC)cc2C1,0.0804
2,CCOC(=O)C1=CCC(c2ccncc2)N(S(=O)(=O)c2ccc(C)cc2)C1 (stereo not given),-0.149
3,COC(=O)[C@@]1(Cc2ccc(F)cc2)[C@H]2c3cc(C(=O)N4CCCC4)n(Cc4ccc(C(F)(F)F)nc4)c3C[C@H]2CN1C(=O)c1ccccc1,0.581
4,CC(C)(C)OC(=O)CC[C@@]1(C(N)=O)N=C(c2ccc(OCCCO)cc2)O[C@@H]1c1ccccc1CN=[N+]=[N-],0.389
5,C=CCNC(=O)[C@H]1[C@@H]2C(=O)O[C@@H](c3ccccc3)[C@@H](c3ccccc3)N2[C@@H](c2ccc(OCCO)cc2)[C@]12C(=O)N(C(=O)OCCOC)c1ccc(C#CCC(C(=O)OC)C(=O)OC)cc12,1.55
6,C=CCOC(=O)[C@H]1[C@@H]2C(=O)O[C@@H](c3ccccc3)[C@@H](c3ccccc3)N2[C@@H](c2ccc(OCCOC(=O)[C@@H]3C[C@@H]4C(=O)N[C@@H](Cc5ccccc5)C(=O)N4[C@@H]3c3ccc(O)cc3)cc2)[C@]12C(=O)Nc1ccc(I)cc12,1.36
7,CCN1C(=O)C2CC(=O)C3C(CN(S(=O)(=O)c4ccc(C)cc4)C3c3ccc(C)cc3)C2C1=O (stereo not given),0.584
8,C=C(C)C1CN([C@H](CO)c2ccccc2)C(=O)/C1=C\c1ccccc1 (stereo not given in full),-0.511
9,C=C(COC)C(=O)CC[C@H](OC(C)=O)c1ccc(CO)o1,-0.374
10,COC(=O)C(CC#Cc1ccc2c(c1)[C@]1(C(=O)N2)[C@H](C(=O)NC[C@H](O)c2ccccc2)[C@H]2C(=O)O[C@H](c3ccccc3)[C@H](c3ccccc3)N2[C@@H]1c1ccc(O)cc1)C(=O)OC,-0.297
11,C=C[C@H](OC)[C@@H](O)c1ccc(OC)c(O)c1,0.694
12,CC[C@@H](O[Si](C#C[Si](C(C)C)(C(C)C)C(C)C)(C(C)C)C(C)C)c1cn(Cc2cccc(Cl)c2)nn1,-0.385
13,COC(=O)C1=CC(c2ccc(CO)cc2)=CC(C2CC2)N(Cc2cc3c(cc2Br)OCO3)C=C1C(=O)OC (stereo not given),0.131
14,O=C(NCCN1CCOCC1)[C@@H]1c2ccccc2C(=O)N(CC23CC4CC(CC(C4)C2)C3)[C@H]1c1ccc(CO)cc1,-0.203
15,COCCCNC(=O)[C@@]1(CCC(=O)OC(C)(C)C)N=C(c2ccc(OCCCO)cc2)O[C@H]1c1ccccc1,0.593
16,CN1C2C=C(c3ccc(CO)cc3)C(C3C(=O)N(C(N)=O)C(=O)C32)C1C1CC1 (stereo not given),-0.153
17,N#Cc1ccc(NN2C(C(O)c3ccc(B(O)O)cc3)C=CC3CN(c4ccccc4)C(=O)C32)cc1 (stereo not given),0.057

# Source: PubChem BioAssay
